An excerpt weighted towards active compounds, which were near 2.5% of everything screened.
CASP6 VEID inh: blocks human caspase-6 cleavage activity; inhibition, % at 12.5 µM; purified caspase-6, Z-VEID-R110 cleavage fluorescence; 0.53% of 350,000 active; AID 686996; P55212;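 active = mean inhibition across replicates at least about 35%, with every replicate also reaching that limit, limit read from the data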;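 also: 0% = median of neutral control wells and 100% = no fluorescence left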
NSD2 inh: inhibitors of human histone methyltransferase NSD2. O96028. NSD2 peptide methylation, AlphaScreen, 120 min. inhibition, % at 12.5 µM. 0.54% of 310,000 active. AID 743445; in the data active = inhibition above about 50%
AF4-AF9 inh: blocks AF4 peptide binding to human AF9; P42568; AlphaScreen, biotin-AF4 peptide binding to FLAG-AF9; inhibition, % at 10 µM; 0.47% of 350,000 active;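 active = every replicate reaching a set inhibition limit, whatever the replicate mean, cut at about 25% in these data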;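 also: 0% = plate neutral control median and 100% = total signal loss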
RAD52 anneal inh: inhibitors of human RAD52 DNA annealing; recombinant RAD52 DNA annealing, FRET fluorescence; inhibition, % at 18.7 µM; 0.46% of 360,000 active; AID 651710;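 active = every replicate showing at least 50% inhibition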
Target sequence (P43351 whole entry, looked up): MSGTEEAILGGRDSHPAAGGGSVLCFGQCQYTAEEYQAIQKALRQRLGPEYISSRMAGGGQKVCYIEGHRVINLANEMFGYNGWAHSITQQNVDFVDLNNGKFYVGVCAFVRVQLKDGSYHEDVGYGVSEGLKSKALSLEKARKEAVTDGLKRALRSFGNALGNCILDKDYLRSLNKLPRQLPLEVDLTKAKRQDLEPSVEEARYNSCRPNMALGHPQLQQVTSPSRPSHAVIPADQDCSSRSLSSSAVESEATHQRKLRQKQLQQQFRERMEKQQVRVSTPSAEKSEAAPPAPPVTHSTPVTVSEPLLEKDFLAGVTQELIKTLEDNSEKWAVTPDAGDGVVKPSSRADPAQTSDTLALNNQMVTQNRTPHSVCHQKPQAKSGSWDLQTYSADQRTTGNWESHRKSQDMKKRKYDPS
rRNA inh HTS: selective bacterial rRNA inhibition in E. coli | E. coli WT GFP vs humanized-ribosome RFP mutants, fluorescence, 24 h; stronger effect = lower value; DMSO median 0, no signal -100 | GFP signal change (wild-type ribosome), % (concentration not given with the values) | 1.6% of 350,000 active | AID 720706;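 active = significant combined selectivity score with lowered wild-type GFP, culture density cut under 30%, mutant RFP and density less affected; inactive = any of these conditions unmet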
* hit, by the source's call; nt = no result given.

SMILES	CASP6 VEID inh	NSD2 inh	AF4-AF9 inh	RAD52 anneal inh	rRNA inh HTS
Cc1cnc(NC(=O)Cc2c[nH]c3ccccc23)s1	-2	1	1	-15	-22*
O=C(Nc1ccc(F)cc1)N1CCCCN2[C@H](CO)[C@@H](c3ccc(-c4ccccc4F)cc3)[C@H]2C1	0	nt	10	53*	nt
COc1ccc(CC(=O)Nc2nncs2)cc1OC	0	nt	0	-16	8
CN(C)S(=O)(=O)c1cccc(NC(=O)c2n[nH]c(=O)c3ccccc23)c1	-2	-2	-1	-5	-26*
CCN1CCN(c2ccc(S(=O)(=O)N3CCCCC3)cc2NC(=O)/C=C/c2ccc([N+](=O)[O-])cc2)CC1	-4	3	14	12	-4
C[C@@H]1CN([C@@H](C)CO)C(=O)c2cc(NS(=O)(=O)c3ccccc3)ccc2O[C@@H]1CN(C)S(=O)(=O)c1ccc(F)cc1	nt	nt	nt	nt	-4
O=S(=O)(Nc1nccs1)c1ccc(NCc2cc(Br)cc(Br)c2O)cc1	-2	19	-6	-18	-47*
Cc1ccc(-c2nc(CCNC(=O)c3ccco3)cs2)cc1	-9	-1	-2	-1	-6
Cc1sc2ncnc(Sc3ccccc3C(=O)O)c2c1C	0	-2	-2	-21	-24*
COc1ccc(CN2CCN(C(=O)c3cc(-c4cccnc4)nc4ccc(Cl)cc34)CC2)c(OC)c1OC	3	1	8	-20	-23*
O=C(Nc1cccc(C(=O)O)c1)/C(=C\c1ccco1)NC(=O)c1ccccc1Cl	8	2	-7	-52	26
Nc1nc(Nc2cccc(F)c2)nc(N2CCOCC2)c1[N+](=O)[O-]	2	6	1	-3	-29*
CC1=[N+](C)c2c(ccc3cccnc23)C1(C)C	0	nt	29*	-38	-37
CCOc1ccccc1N1CCN(C(=O)c2cc3c(C)cc(C)cc3[nH]2)CC1	0	1	5	-7	4
C[C@@H]1CCCCO[C@H](CN(C)S(=O)(=O)c2cn(C)cn2)[C@H](C)CN([C@H](C)CO)C(=O)c2cc(NS(=O)(=O)c3ccccc3)ccc2O1	2	nt	-1	0	-4
Clc1cccc(-c2noc3ncnc(Nc4ccc5c(c4)OCO5)c23)c1	1	nt	0	-9	-22*
CCS(=O)(=O)N[C@H]1CC[C@H](CC(=O)N2CCCCC2)O[C@H]1CO	28	nt	-5	-20	nt
Cc1ccc(OCCC(=O)OCC(=O)NCCc2ccccc2)cc1	-2	-3	-3	-3	-22*
COCCCN1CC(=O)N2C(c3cccc(C)c3)c3[nH]c4ccccc4c3C[C@H]2C1=O (some centres undefined)	2	0	4	-23	-4
CCn1c(O)c(C=NC2CCCC2)sc1=S	nt	9	nt	nt	nt
Cc1ccc(-c2csc(NS(=O)(=O)c3cccc(F)c3)n2)o1	41*	28	-17	-75	14
CC[C@H](C)[C@H](NC(N)=O)C(=O)NNC(=O)c1ccc(COc2cccc3cccnc23)cc1	10	nt	35*	-5	-1
C[C@H](CO)N1C[C@H](C)[C@@H](CN(C)C(=O)N[C@H](C)c2ccccc2)OCc2ccccc2-c2ccccc2C1=O	nt	nt	nt	nt	2
O=C([C@@H]1[C@@H](CO)[C@@H]2Cn3c(cccc3=O)[C@@H]2N1Cc1cc(F)ccc1F)N1CCOCC1	49*	nt	-3	-35	0
Cc1cc(=O)oc2c3c(cc(OCC(=O)N[C@@H](Cc4ccccc4)C(=O)O)c12)OC(C)(C)CC3	0	nt	-2	-6	-31*
SMILES	CASP6 VEID inh	NSD2 inh	AF4-AF9 inh	RAD52 anneal inh	rRNA inh HTS
O=C(Nc1ccc2nc3n(c(=O)c2c1)CCCCC3)c1cc([N+](=O)[O-])ccc1F	7	nt	6	-3	-9
COc1ccc([C@@H]2CC=C(C(=O)O)[C@H](c3ccc(F)cc3)N2S(=O)(=O)c2ccc(Cl)cc2)cc1	2	nt	3	-12	-18*
C/C(CC(=O)Nc1cc(C)ccn1)=N\NC(=O)c1cccc(C)c1	2	2	-4	-12	14
CCN1CCN(c2ccc(S(=O)(=O)N3CCCCC3)cc2NC(=O)/C=C/c2cccc(OC)c2OC)CC1	-7	1	21	5	-20*
COc1ccc(/C=C2\SC(=S)N(C(Cc3ccccc3)C(=O)O)C2=O)cc1 (centres undefined)	27	13	-3	-9	-43
CC(=O)c1ccc(S(=O)(=O)N2CCN(C(=O)c3ccc(-n4cncn4)c([N+](=O)[O-])c3)CC2)cc1	54*	1	-11	-2	4
O=C(c1ccccn1)N1CC(=O)N2[C@H](C1)[C@H](c1ccc(C#Cc3ccccc3)cc1)[C@@H]2CO	0	nt	1	-6	-1
COc1cc(C(=O)ON=C2C3CC4CC(C3)CC2C4)cc(OC)c1OC	-2	-1	-4	-4	-22*
CCCCc1nc2cc(C(=O)N3CCC[C@H]3CO)ccc2o1	-1	-5	-1	-11	6
CCCNC(=O)N1CCC2(CC1)CN(C(C)=O)[C@H](CO)c1[nH]c3cc(OC)ccc3c12	nt	nt	-2	3	4
NC(=S)N/N=C/c1ccc(-c2cc(Cl)ccc2Cl)o1	1	4	-3	-22	-21*
Cc1ccc(NC(=S)N(C)N)cc1Cl	-5	-1	1	-4	-25*
O=C(Cn1c(=O)oc2cc(S(=O)(=O)N3CCCC3)ccc21)N1CCCC1	0	nt	28*	-8	9
Nc1ccc(-c2nc3ccc(N)cc3[nH]2)cc1	7	4	11	-4	-16
C[C@H]1CN([C@@H](C)CO)C(=O)Cc2cc(N(C)C)ccc2O[C@@H]1CN(C)Cc1ccc(Cl)c(Cl)c1	-1	nt	18	10	-13
Cc1nc2c(nc1C)C(=O)c1ccccc1C2=O	36*	48	-3	10	-24
CO[C@H]1CN(C)C(=O)c2ccc(NS(=O)(=O)c3ccc(C)cc3)cc2OC[C@H](C)N(Cc2nccs2)C[C@H]1C	1	nt	14	-1	-5
O=C(Nc1ccccc1C(=O)N1CCCCCC1)c1ccc(Cl)cc1	-1	-1	0	-8	-24*
CC[C@H](C)/C=C(C)/C=C/C1=CC2=CC(=O)[C@]3(C)OC(=O)[C@@H](C(C)=O)[C@@H]3C2=CO1	19	nt	4	-114	12
O=C(O)c1cc(S(=O)(=O)Nc2ccc3cn[nH]c3c2)ccc1O	60*	3	-8	11	2
COc1ccc(S(=O)(=O)/N=C2/NC(=O)/C(=C\c3ccco3)S2)cc1	nt	17	nt	nt	nt
O=C(/C=C/c1ccccc1)OCC(=O)N1CCCC1	-2	7	0	-5	-1
C[C@H]1CN([C@@H](C)CO)C(=O)c2cc(NC(=O)CCCN(C)C)ccc2O[C@@H]1CN(C)Cc1ccc(Cl)c(Cl)c1	-1	nt	1	41	2
COc1ccccc1N(Cc1ccccc1)S(=O)(=O)c1cccc(C(=O)Nc2ccccn2)c1	39*	1	1	-3	-25
COc1ccc2c3c(n(C)c2c1)[C@@H](CO)N(C(=O)c1cccnc1)CC31CCN(S(C)(=O)=O)CC1	nt	nt	0	nt	-1
O=C(NC[C@H]1CC[C@H]2[C@H](CN2C(=O)Cc2ccncc2)O1)C1CCOCC1	1	nt	-3	4	nt

High-throughput results deposited in PubChem BioAssay by Broad Institute.
